Source: PubChem BioAssay (several laboratories)
A selection: hits, their analogues and other compounds. The true share with any hit is near 2.1%.
EP2 antag: inhibitors of human EP2 prostaglandin E2 receptor. P43116. C6 glioma cells expressing human EP2, cAMP TR-FRET; cells stimulated with saturating PGE2. inhibition, % at 25 µM. 260,000 compounds, 0.52% hits. AID 1422;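 active = percent inhibition above 40 after rounding to a whole number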;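 also: rat C6 glioma host cells with rolipram phosphodiesterase inhibitor present; the protocol text gives 20 µM as final concentration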
Target sequence (P43116 whole entry, looked up): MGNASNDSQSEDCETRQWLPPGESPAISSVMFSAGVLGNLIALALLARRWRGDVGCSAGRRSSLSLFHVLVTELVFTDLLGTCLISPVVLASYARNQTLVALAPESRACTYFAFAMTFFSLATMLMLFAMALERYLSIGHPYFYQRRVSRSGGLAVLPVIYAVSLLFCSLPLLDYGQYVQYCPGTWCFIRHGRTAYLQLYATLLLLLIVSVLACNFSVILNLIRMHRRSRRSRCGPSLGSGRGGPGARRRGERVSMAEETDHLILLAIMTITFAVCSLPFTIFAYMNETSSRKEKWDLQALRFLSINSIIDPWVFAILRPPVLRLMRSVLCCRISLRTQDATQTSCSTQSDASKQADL
EP2 mod: EP2 receptor (human) modulation | 260,000 compounds, 0.83% hits | P43116 | EP2-expressing cells, cAMP HTRF FRET, PGE2 co-stimulation | induction, % at 25 µM;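 active = compounds whose cAMP rise, as percent of the full-agonist control response, exceeds 60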;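 also: rat C6 glioma line stably carrying human EP2 under a CMV promoter; the protocol text gives 20 µM as final concentration; 100% = response of wells given 1 µM PGE2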
Efa HMGR inh: blocks class II HMG-CoA reductase of Enterococcus faecalis. inhibition, % at 10 µM. AID 1066. 190,000 compounds, 0.41% hits. purified E. faecalis HMGR, NADPH absorbance 340 nm kinetic;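 active = inhibition above a set limit, the median over all tested compounds plus 3 SD, cut at about 9.5% in these data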;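 also: enzyme runs in reverse so mevalonate oxidation gives rising NADPH absorbance; 0% = complete reaction with DMSO and 100% = background rate lacking mevalonate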
GSH fluor: GSH bead compound fluorescence profile; AID 1776; fluorescence (KMESF) at 10 µM; 190,000 compounds, 0.25% hits; GSH beads flow cytometry, compound fluorescence 488/530 nm; hits give high values; in the data active = fluorescence above about 89;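 also: glutathione beads carrying GST-tagged Bcl family fusion proteins plus one bare bead set; values are compound well signal with DMSO vehicle wells as background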
Avidin fluor: compound fluoresces at 488/530 nm on avidin beads; compound fluorescence 488/530 nm, flow cytometry; hits give high values; 220,000 compounds, 0.38% hits; fluorescence (KMESF) at 10 µM; AID 1775; in the data active = fluorescence above about 47
Starred values were filed as active, the others as inactive; nt = not tested or not shown; ! = not active in a repeat.

SMILES	EP2 antag	EP2 mod	Efa HMGR inh	GSH fluor	Avidin fluor
COc1cc(C(=O)NCCc2ccc3c(c2)OCCO3)ccc1OCC(=O)N1CCOCC1	6	9	4	18	68*
Nc1nc2c(ncn2[C@@H]2CC[C@@H](CO)O2)c(=O)n1C(=O)c1ccccc1	57*	-4	nt	nt	nt
CN1CCN(Cc2c(C#N)c3ccccc3n2C)CC1	11	-29	-6	14	27
CCOC(=O)c1cc(-c2ccc(F)cc2)n(CCC(=O)NC2CCN(Cc3ccccc3)CC2)c1C	13	0	-6	13	9
Cc1ccccc1OCCn1c(=O)oc2ccccc21	13	38	-1	43	5
Cc1ccc(C2C(C(=O)c3ccco3)=C(O)C(=O)N2CC2CCCO2)cc1 (stereo unspecified)	17	34	nt	nt	nt
O=C(c1cccc(N2CCCCS2(=O)=O)c1)N1C2CCC1CC(c1ccc(F)cc1)C2 (stereo unspecified)	5	-72	nt	nt	nt
CC(C)n1c(=S)[nH]c2scc(-c3cccs3)c2c1=O	71*	-19	nt	nt	5
NS(=O)(=O)c1ccc(-n2nc(C(=O)O)cc2-c2ccc(Cl)cc2)cc1	3	5	-6	12	24
COc1cc2c3nnc(-c4ccc(F)cc4)c-3cn(Cc3cccc(F)c3)c2cc1OC	14	15	-3	90*	19
CCCn1c(SCC(=O)N2CCCCC2C)nc2c1c(=O)n(C)c(=O)n2C (stereo unspecified)	8	-8	nt	nt	nt
CCn1c2cc(C)sc2c2cnn(CC(N)=O)c(=O)c21	6	-17	nt	nt	nt
O=C(O)c1c2ccccc2cc2ccccc12	12	10	nt	nt	nt
COCC(=O)NC1(c2nnnn2CCOC(=O)Nc2ccc(Cl)cc2)CCCCC1	5	-27	-5	23	68*
CCOc1ccc(C(=O)NCC2CCCO2)cc1OCC (stereo unspecified)	11	-15	13*	24	13
Nc1nonc1-n1nnc(C(=O)O)c1-c1cccs1	10	20	10*	67	9
CC(=O)NC12CC3CC(C1)CC(C(=O)OCC(=O)Nc1ncc(Cl)c(C)c1Cl)(C3)C2	6	17	-1	262*	8
COC(=O)c1ccc(OC(=O)c2ccccn2)cc1	5	23	-3	269*	7
Cc1nn(-c2ccccc2)c(Cl)c1/C=N/NC(=O)c1ccccc1NS(=O)(=O)c1cccs1	7	-22	-1	21	4
Cc1cc2c(s1)c1cnn(CC(=O)O)c(=O)c1n2Cc1ccc(F)cc1	5	-97	nt	nt	nt
Cc1ccc(C(=O)Nc2ccc(S(=O)(=O)N3CCc4ccccc4C3)cc2)o1	2	-20	-5	19	50*
Clc1cccc(Cl)c1CSc1cc2c(nn1)-c1ccccc1CC2	7	17	-4	21	17
N#Cc1cn(Cc2ccccc2)c2ccccc12	6	63*	-1	34	14
CCCSc1nc2sc3c(c2c(=O)n1CC)CC(C)(C)OC3	10	52	nt	nt	22
O=C(NCC(=O)N(Cc1cccs1)C(C(=O)NC1CCCC1)c1ccncc1)c1ccco1 (stereo unspecified)	14	-4	33*	34	15
SMILES	EP2 antag	EP2 mod	Efa HMGR inh	GSH fluor	Avidin fluor
COCCNC(=O)CN(CC1CCCO1)C(=O)CCC(=O)Nc1ccccn1 (stereo unspecified)	13	27	0	28	15
COc1cccc(CC2(CO)CCCN(Cc3ccccc3-c3ccco3)C2)c1 (stereo unspecified)	1	63*	-4	13	6
COc1ccc(CNC(=O)CCSCc2cccc(Cl)c2)cc1	-1	-17	-1	16	92*
COC(=O)CSc1nnc(SCc2ccc(OC)cc2)s1	nt	32	-4	26	50*
CC(=O)CSc1nc2cc3c(cc2cc1C#N)OCCO3	18	-13	11*	18	8
CCOC(=O)c1sc(Nc2ccc(C)cc2C)nc1C	9	64*	-3	12	10
COc1ccc(C(c2nnnn2C2CCCC2)N2CCN(c3ccccc3)CC2)cc1OC (stereo unspecified)	7	-15	nt	nt	nt
Cc1ccc(NC(=O)N(CCCN(C)C)Cc2cc3cc4c(cc3[nH]c2=O)OCCO4)cc1	11	-32	nt	nt	nt
O=C(COc1ccccc1)Nc1ccccc1N1CCN(c2ccc(F)cc2)CC1	16	35	-2	16	30
Cc1ccc(-n2nnnc2C(Cl)(Cl)c2nnnn2-c2ccc(C)cc2)cc1	91*	-5	-2	22	7
CN1CCc2c(sc3c2C(=O)NC(c2ccc4c(c2)OCO4)N3)C1 (stereo unspecified)	41*	nt	nt	nt	nt
CCSc1nc2sc3c(c2c2nnc(SCC(=O)NCc4ccco4)n12)CCCC3	49*	nt	nt	nt	nt
O=C(Nc1ccccc1Cl)c1cccs1	10	5	-6	13	18
COCCSc1ccccc1C(=O)Nc1nc2ccccc2s1	5	-3	nt	nt	nt
O=C(NCC1CCCO1)c1cccnc1Nc1ccccc1F (stereo unspecified)	14	18	0	15	52*
CCCn1c(N2CCOCC2)nc2c1c(=O)[nH]c(=O)n2C	1	25	-2	36	60*
COC(=O)COc1ccc(S(=O)(=O)N2CCN(Cc3ccc4c(c3)OCO4)CC2)cc1	9	-68	nt	nt	nt
O=C(COC(=O)c1ccccc1Oc1ccccc1)NC1CCS(=O)(=O)C1 (stereo unspecified)	12	18	0	13	48*
Cc1nc(N2CCN(C(=O)CCCl)CC2)c2c(C)c(C)sc2n1	16	-7	nt	nt	nt
c1cc2ccc3ccc(CN4CCOCC4)c4ccc(c1)c2c34	8	-18	5	12	9
CCOc1ccc2[nH]c(=O)c(CN(Cc3cccs3)C(=O)Nc3ccc(F)cc3)cc2c1	20	-15	nt	nt	nt
CC(C)(C)NC(=O)CSc1nnc(-c2ccco2)n1CC1CCCO1 (stereo unspecified)	8	-22	nt	nt	nt
CC(C)(C)C(=O)N(CCN(C(=O)C(C)(C)C)c1ccccc1)c1ccccc1	9	29	-2	17	50*
CCOc1ccccc1N1CCN(C(=O)CC(C)(C)C)CC1	10	3	11*	18	10
COc1cc(C(=S)N2CCCCC2)ccc1OC(=O)/C=C/c1ccccc1	12	-20	nt	nt	nt
SMILES	EP2 antag	EP2 mod	Efa HMGR inh	GSH fluor	Avidin fluor
CC(=O)NCCn1c(SCC(=O)NCCC2=CCCCC2)nc2ccccc2c1=O	7	-27	-11	12	9
O=C(Cc1csc(-c2ccccc2)n1)NCc1cccs1	4	-13	11*	25	25
COc1ccc(N2C(=O)C(CC(=O)O)S/C2=C\C(C)=O)cc1 (stereo unspecified)	9	15	-3	251*	6
COc1cccc(NC(=O)CCN2C(=O)/C(=C/c3cc(OC)c(OC)c(OC)c3)SC2=S)c1	12	23	nt	nt	nt
COc1ccc(N2C(=O)CSC23C(=O)Nc2ccccc23)cc1 (stereo unspecified)	0	5	-1	100*	7
Cc1ccc(C)c(NC(=O)CSc2nc3c(C)cc(C)cc3cc2C#N)c1	19	53	nt	nt	nt
FC(F)Sc1nc(-c2ccccc2)c(-c2ccccc2)n1C(F)F	6	36	-1	19	100*
